High-throughput results (PubChem)
GC-A act: GC-A (human) enzyme activation. P16066. HEK293 GC-A cells, cGMP TR-FRET, EC30 ANP; 0% at EC30 ANP, 100% saturating ANP. activation, % at 10 µM. 370,000 compounds, 0.14% hits; in the data active = activation above about 40%
A3G deaminase: APOBEC3G (human) deaminase inhibition; Q9HC16; recombinant A3G, ssDNA deamination FAM/TAMRA fluorescence; inhibition, % at 20 µM; 330,000 compounds, 0.28% hits; AID 493012;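 active = inhibition of at least 40% at 20 µM, with no more than 30% in the related APOBEC3A deaminase screen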;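 note: plate controls were DMSO wells with A3G for no effect and wells lacking A3G enzyme for full effect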
Target sequence (Q9HC16 whole entry, looked up): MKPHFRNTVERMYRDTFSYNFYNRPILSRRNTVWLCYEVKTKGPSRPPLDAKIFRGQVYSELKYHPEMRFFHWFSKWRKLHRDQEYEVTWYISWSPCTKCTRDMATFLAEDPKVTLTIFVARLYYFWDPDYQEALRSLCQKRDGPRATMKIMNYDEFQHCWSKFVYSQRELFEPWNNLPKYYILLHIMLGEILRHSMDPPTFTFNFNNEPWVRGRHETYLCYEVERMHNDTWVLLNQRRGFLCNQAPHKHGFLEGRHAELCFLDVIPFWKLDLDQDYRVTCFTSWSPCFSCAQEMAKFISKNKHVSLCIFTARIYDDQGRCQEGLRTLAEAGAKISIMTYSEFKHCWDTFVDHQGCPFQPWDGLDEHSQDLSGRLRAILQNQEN
A3A deaminase: inhibitors of human APOBEC3A DNA deaminase; inhibition, % at 20 µM; recombinant A3A, FAM/TAMRA ssDNA deamination fluorescence; 330,000 compounds, 0.41% hits;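 active = at least 40% inhibition at 20 µM here, with at most 30% in a related deaminase screen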;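 note: plate controls were A3A with DMSO for no effect and wells lacking A3A enzyme for full effect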
Target sequence (P31941 whole entry, looked up): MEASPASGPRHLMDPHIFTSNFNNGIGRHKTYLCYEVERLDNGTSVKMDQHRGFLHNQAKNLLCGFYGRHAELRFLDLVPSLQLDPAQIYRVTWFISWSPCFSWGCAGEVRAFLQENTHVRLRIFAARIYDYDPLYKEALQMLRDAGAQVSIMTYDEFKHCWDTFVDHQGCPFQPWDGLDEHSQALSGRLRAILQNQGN
NPR2 activator: GC-B (human) receptor activation; HEK293-GC-B cells, CNP EC30, cGMP TR-FRET; 0% at EC30 CNP, 100% saturating CNP; activation, % at 10 µM; 370,000 compounds, 0.11% hits;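 active = activation at 10 µM reaching about 35% in either raw or pattern-adjusted values, limit read from the data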
FAS-TE inh: inhibitors of human fatty acid synthase thioesterase domain; inhibition, % at 15 µM; 360,000 compounds, 0.67% hits; recombinant FAS-TE, OMFH fluorogenic substrate, fluorescence endpoint; AID 602261; P49327;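 active = compounds whose normalised, plate-corrected inhibition of enzyme fluorescence in the single-dose primary screen is 50% or more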;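 note: 0% = DMSO with enzyme and 100% = substrate without enzyme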
FAS-TE conf: confirmation of human fatty acid synthase thioesterase inhibitors. shares compounds with FAS-TE inh. recombinant FAS-TE, OMFH fluorogenic substrate, fluorescence. inhibition, % at 15 µM. 2,300 compounds, 45% hits. AID 624325;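 active = compounds inhibiting the enzyme by at least 50% at 15 µM in any one of the replicates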;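 note: 0% = enzyme with DMSO only and 100% = wells lacking enzyme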
* marks the source's active call; other numbers are inactive results; / = not tested or not shown. A selection: hits, their analogues and other compounds. The true share with any hit is near 1.4%.

SMILES	GC-A act	A3G deaminase	A3A deaminase	NPR2 activator	FAS-TE inh	FAS-TE conf
CC(=O)c1ccc(NS(=O)(=O)c2ccc([N+](=O)[O-])cc2)cc1	0.1	/	/	-0.8	9.2	/
CCOC1=C2[C@@H](CN(S(=O)(=O)c3ccc(C)cc3)[C@H]2c2ccc(Cl)cc2)[C@H]2C(=O)N(c3ccccc3)C(=O)[C@H]2C1	3.5	/	/	0.8	62.0*	39.8
COC(=O)CSc1nnc(SCc2ccccc2)s1	35.2	-5.3	6.9	1.2	-2.8	/
COc1ccc2cc(C3CC(c4ccco4)=NN3S(=O)(=O)c3ccccc3)c(Cl)nc2c1 (stereo not drawn)	-2.3	-10.4	-5.9	-1.2	70.6*	27.0
O=S(=O)(c1ccc(Cl)cc1)N1CCN=C1SCc1cccnc1	-0.7	-6.5	-2.9	5.8	3.4	/
O=C(N[C@@H](Cc1cccnc1)C(=O)N1CCC[C@H]1C(=O)NCCc1ccccc1Cl)c1ccc(Cl)c(Cl)c1	-9.2	/	/	-11.0	/	/
N#C/C(=C\c1c(N2CCN(Cc3ccccc3)CC2)nc2ccccn2c1=O)S(=O)(=O)c1ccccc1	-4.3	0.1	-1.3	-4.0	56.1*	12.9
C[C@H](CO)N1C[C@H](C)[C@@H](CN(C)C(=O)Nc2cccc(F)c2)OCc2cn(nn2)CCCC1=O	0.1	/	/	1.9	/	/
C=CCNC(=O)C1CCN(c2cncnc2)CC1	2.2	/	/	-11.4	/	/
Cc1ccc2c(CC(=O)O)coc2c1	2.8	-3.1	-8.4	4.8	-2.4	/
Cc1ccc(C(=O)N/C(=C\c2cccc([N+](=O)[O-])c2)C(=O)Nc2cccc(C(=O)O)c2)cc1	2.8	0.4	-2.5	-2.7	55.3*	59.8*
CCOC(=O)[C@H]1[C@H]2COc3ccc(Br)cc3[C@@H]2N2C(=O)c3ccc(Cl)cc3NC(=O)[C@@]12C	-7.0	-7.6	-3.0	-6.4	78.4*	28.5
CC(CCc1ccco1)NC(=O)c1cccc2c1C(=O)N(C1CCCCC1)C2 (stereo not drawn)	7.1	-5.0	-2.5	6.9	62.7*	8.9
Cc1ccc(S(=O)(=O)N2[C@H](c3ccccc3)CC(=O)[C@@H]3CN(S(=O)(=O)c4ccccc4)[C@H](c4ccccc4)C[C@@H]32)cc1	3.0	/	/	7.0	83.4*	28.1
CC(C)CCN1C(=O)c2ccc(C(=O)OCn3nnc4ccccc4c3=O)cc2C1=O	5.2	0.6	0.1	10.3	55.0*	16.9
S=c1[nH]nc(-c2ccco2)n1/N=C/c1cccc(Cl)c1	6.3	32.5	-1.5	0.7	4.9	/
Cc1noc(C)c1C(=O)N1CCC(n2nnc3ncccc32)CC1	2.3	/	/	3.1	/	/
COc1ccc(-c2cc(C(=O)Nc3nc4c(C)cccc4s3)c3ccccc3n2)cc1OC	2.5	-6.6	3.3	2.4	67.7*	13.3
OCCN1CCCC12CCC(c1ccccc1)CC2 (stereo not drawn)	4.7	/	/	-2.7	/	/
COc1cc([N+](=O)[O-])ccc1NC(=O)CCCOc1ccccc1	0.6	1.2	0.7	4.0	22.1	/
CCOc1ccccc1N(CC(=O)NC1CCCCC1)C(=O)c1nsc(Cl)c1Cl	-7.7	-3.0	34.0	-9.0	50.5*	17.7
CCn1cc(C(=O)NCCc2ccc(C)cc2)c(=O)c2cc(S(=O)(=O)N(C)C)ccc21	-5.3	-1.4	-1.5	-1.2	/	/
COC(=O)[C@@]12CCCCC3=C1N(CCC3)C(=O)[C@H]2CC(=O)NCc1ccc(OC)c(OC)c1	-2.5	/	/	-1.3	/	/
CCCCCCCCN1C(=O)[C@@H](CC(=O)N2CCSCC2)C[C@@]2(C(=O)OC)C1=C[C@H](C(C)C)O[C@@H]2C1CC1	-4.5	/	/	-5.7	/	/
c1csc(CNc2ncnc3ccc(-c4ccoc4)cc23)c1	30.8	-2.7	2.5	27.7	4.8	/
SMILES	GC-A act	A3G deaminase	A3A deaminase	NPR2 activator	FAS-TE inh	FAS-TE conf
COC(=O)c1ccccc1NC(=S)N(Cc1ccc2c(c1)OCO2)Cc1cc2ccc(C)cc2[nH]c1=O	-1.5	-6.9	-4.6	7.1	79.4*	29.3
CCOC(=O)c1cnc2c(c(C)nn2C)c1Oc1cc(Cl)cc(Cl)c1	-2.4	-4.8	-2.1	-10.3	19.1	/
COc1ccc(-c2cc3nc(-c4ccccc4)cc(N4CCC5(CC4)OCCO5)n3n2)cc1	2.8	-2.7	3.5	-2.9	52.3*	10.0
C[C@]12C(=O)N(c3ccc(Br)cc3)C(=O)N1[C@H]1c3ccccc3OC[C@@H]1[C@H]2c1ccccc1	1.0	-5.6	-3.3	2.1	85.1*	-6.9
C[C@H](CO)N1C[C@H](C)[C@H](CN(C)S(=O)(=O)c2ccc(Cl)cc2)OCc2ccccc2-c2c(n(C)c3ccccc23)C1=O	-7.6	/	/	-7.7	69.1*	28.2
Cc1ccc2c(c1)C(CS(=O)(=O)NCC(C)C)NC2 (stereo not drawn)	0.5	/	/	0.9	/	/
COc1ccc(F)cc1-c1cc(C(C)=O)c2n(c1=O)CCC2	2.0	/	/	4.3	/	/
O=C(O)CNC(=O)/C(=C/c1cccc([N+](=O)[O-])c1)NC(=O)c1ccco1	5.6	-0.2	-0.4	-2.5	-10.7	/
CC(=O)O[C@@H]1C[C@H]2C(C)(C)C(=O)C=C[C@]2(C)[C@H]2CC[C@@]3(C)[C@H](c4ccoc4)OC(=O)[C@H]4O[C@]43[C@@]21C	0.1	-4.0	1.4	-2.0	50.8*	28.9
Cc1ccc2c(c1)c1ccc3c(c1n2C)C(=O)C=CC3=O	-33.5	2.5	-3.5	-2.6	53.5*	10.2
CN(CC(=O)Nc1ccc(Cl)c(C(F)(F)F)c1)C(=O)C1CC(=O)N(c2ccc3c(c2)OCCO3)C1 (stereo not drawn)	0.0	/	/	-7.9	54.1*	26.7*
Cc1cc(/C=C(\C#N)C(=O)Nc2ccc(Cl)cc2)c(C)n1-c1ccc(N2CCOCC2)c([N+](=O)[O-])c1	2.0	-0.3	2.7	-1.8	78.9*	9.1
CCOC1=C2[C@@H](CN(S(=O)(=O)c3ccc(C)cc3)[C@H]2c2cccs2)[C@H]2C(=O)N(c3ccccc3)C(=O)[C@H]2C1	-4.5	/	/	-4.9	11.6	/
CCc1nnc(NS(=O)(=O)c2ccc(NC(=S)NC(=O)/C=C/c3ccccc3)cc2)s1	-6.7	3.4	1.1	-0.9	27.0	/
COc1ccc(N(C)C(=O)c2cc3c(s2)-c2ccccc2S(=O)(=O)C3)cc1	-7.9	1.1	6.0	-0.8	47.0	/
COC(=O)c1cccc(OC[C@@H](O)CN2CCC(C(O)(c3ccccc3)c3ccccc3)CC2)c1	-16.5	/	/	-15.8	/	/
